Results reported in PubChem BioAssay (EPA / NIEHS).
Calls of active or inactive are those of the source. How the source made its calls: active means hit-call score of the fitted dose curve at least 0.9, where 1 is the maximum; inactive means score below 0.9.

Assay: ATG_ISRE_CIS: Attagene CIS-FACTORIAL HepG2 Assay for human Interferon Regulatory Factor 1 (IRF1) binding to an Interferon-Stimulated Response Element (ISRE) (AID 2282948)
Conditions: HepG2 ISRE cis-reporter (Attagene), mRNA transcription readout; actives raise or lower the signal
Experimental: ATG_CIS is a cell-based, multiplexed-readout assay that uses HepG2, a human liver cell line, with measurements taken at 24 hours after chemical dosing in a 24-well plate.ATG_ISRE_CIS is one of 52 assay component(s) measured or calculated from the ATG_CIS assay. It is designed to make measurements of mRNA induction, a form of inducible reporter, as detected with fluorescence intensity signals by Reverse transcription polymerase chain reaction (RT-PCR) and Capillary electrophoresis technology.Data from the assay component ATG_ISRE_CIS was analyzed into 1 assay endpoint. This assay endpoint, ATG_ISRE_CIS, was analyzed with bidirectional fitting relative to DMSO as the negative control and baseline of activity. Using a type of inducible reporter, measures of mRNA for gain or loss-of-signal activity can be used to understand the reporter gene at the transcription factor-level as they relate to the gene IRF1. Furthermore, this assay endpoint can be referred to as a primary readout, because this assay has produced multiple assay endpoints where this one serves a reporter gene function. To generalize the intended target to other relatable targets, this assay endpoint is annotated to the dna binding intended target family, where the subfamily is interferon regulatory factors.
Human liver HepG2 cells are transiently transfected with multiple reporter transcription units (MRTUs) in 6-well plates using FuGene 6 reagent (Roche; 3 ml FuGene/1 mg DNA). The MRTU constructs are regulated by a cis-regulating element (promoter). […] A major difference between the CIS and TRANS system is that in CIS activities of endogenous TFs are measured, whereas the TRANS assay evaluates changes in activities of exogenous, chimeric NR-Gal4 proteins. […] At the end of 24 hour incubation, total RNA was isolated using TriZol reagent (Invitrogen). The isolated RNA is then reverse-transcribed using oligo(dT) primer and Mo-MLV reverse transcriptase (Invitrogen) with DNAse I (Ambion) treatment for 30 min. The one-tenth of the produced cDNA was amplified by PCR using Taq DNA polymerase (Invitrogen) and two reporter sequence-specific primers. The PCR products were fluorescently labeled by primer extension with 6-arboxyfluorescein (6-FAM) 5'-labeled reporter sequence-specific primer (2 min at 95 C, 20 s at 68 C and 10 min at 72 C) and these products were digested with 5U of HpaI (New England Biolabs) for 2h at 37 C. The fragments were purified using Qiaquick PCR columns (Qiagen), analyzed on an ABI 3130xL genetic analyzer (Applied Biosystems) with peak positions identified by using a set of X-rhodamine (ROX)-labeled MapMarker1000 molecular weight standards (BioVentures). The raw capillary electrophoresis data was processed using Attagraph software (Attagene).

| SMILES | outcome | AC50 |
| --- | --- | --- |
| C[N+](C)(C)CC(=O)O | inactive |  |
| c1ccc(Nc2ccc3ccccc3c2)cc1 | inactive |  |
| CCOC(=O)N(C)N=O | inactive |  |
| O=S(=O)(O)OOS(=O)(=O)O | inactive |  |
| CC(C)(Cl)Cl | inactive |  |
| O=[N+]([O-])c1ccc(Cl)cc1 | inactive |  |
| CC(C)CCCCCCCOC(=O)c1ccccc1C(=O)OCCCCCCCC(C)C | inactive |  |
| O=C1Nc2ccc(Cl)cc2C(c2ccccc2)=NC1O (stereo not given) | inactive |  |
| CN1C[C@H](C(=O)N[C@]2(C)O[C@@]3(O)[C@@H]4CCCN4C(=O)[C@H](Cc4ccccc4)N3C2=O)C=C2c3cccc4[nH]cc(c34)C[C@H]21 | inactive |  |
| CC(C)CCCCCCCOP(=O)(Oc1ccccc1)Oc1ccccc1 | inactive |  |
| Cc1ccc(N(SC(F)(Cl)Cl)S(=O)(=O)N(C)C)cc1 |  | 14.7 µM (active) |
| CC(C)(c1cc(Cl)c(O)c(Cl)c1)c1cc(Cl)c(O)c(Cl)c1 |  | 47.2 µM (active) |
| Cl/C=C\CCl | inactive |  |
| Cc1ccc(C)c2ccccc12 | inactive |  |
| CC(C)C#N | inactive |  |
| O=C(NC(=O)c1c(F)cccc1F)Nc1ccc(Oc2ccc(C(F)(F)F)cc2Cl)cc1F |  | 26.3 µM (active) |
| CCc1cc(C)cc(CC)c1-c1c(OC(=O)C(C)(C)C)n2n(c1=O)CCOCC2 | inactive |  |
| N#CC(c1ccccc1)c1ccccc1 | inactive |  |
| C=C(Cl)Cl | inactive |  |
| CCC(C)(C)O | inactive |  |

| SMILES | outcome | AC50 |
| --- | --- | --- |
| CN(N=O)c1ccccc1 | inactive |  |
| CN(C)C(=O)C(c1ccccc1)c1ccccc1 | inactive |  |
| O=[N+]([O-])C=Cc1ccccc1 |  | 27.6 µM (active) |
| COc1ncc(F)c2nc(S(=O)(=O)Nc3c(F)cccc3F)nn12 | inactive |  |
| NNc1ccccc1 | inactive |  |
| N#Cc1cc(I)c(O)c(I)c1 | inactive |  |
| CCC[N+](=O)[O-] | inactive |  |
| C=CCN(CC=C)C(=O)C(Cl)Cl | inactive |  |
| Cc1ccc(OP(=O)(Oc2ccc(C)cc2)Oc2ccc(C)cc2)cc1 (tested in a mixture with another compound) |  | 100 µM (active) |
| O=C(CCN1CC1)OCC(CO)(COC(=O)CCN1CC1)COC(=O)CCN1CC1 | inactive |  |
| CCCCCCCCCCCC#N | inactive |  |
| Nc1ccc([N+](=O)[O-])cc1N | inactive |  |
| [Cl-].[Cl-].[Cl-].[Yb+3] | inactive |  |
| COC(=O)COc1ccc(Cl)cc1Cl | inactive |  |
| CC(O)CN(CC(C)O)CC(C)O (stereo not given) | inactive |  |
| CC(C)COP(=O)(OCC(C)C)OCC(C)C | inactive |  |
| CC1CCC(=O)O1 (stereo not given) | inactive |  |
| O=C1C=CC(=O)C=C1 | inactive |  |
| Nc1cc(Cl)cc(Cl)c1 | inactive |  |
| [CH3][Sn]([CH3])([Cl])[Cl] | inactive |  |
